# About 1,100 (44%) of roughly 2,500 compounds were called active.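 Rule for the calls: active = inhibition above 50% at 4 µM in the single-point screen; inactive = inhibition of 50% or less.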 The set was probably picked from earlier hits. The list shows a part of the results.
# Assay: TNF-a-driven NF-kB reporter inhibitors, primary screen, selectivity assay for NOD1/NOD2 signaling inhibitor project, cell-based, HEK293T NF-kB-Luc, luminescence (AID 1852)
# Details: TNF-a induced, 14 h, at 4 µM, active compounds read high
row,SMILES,inhibition
1,Cc1nc(C)c(-c2ccc(SCC(=O)Nc3cccc(Cl)c3)nn2)s1,35% (inactive)
2,CCOc1ccc(Nc2nc(N)nc(CCl)n2)cc1,65.6% (active)
3,COCCN(CCOC)S(=O)(=O)c1ccc(C(=O)Nc2nc(C)c(C(C)=O)s2)cc1,-3.7% (inactive)
4,CCOC(=O)c1cccc2c1-c1ccccc1/C2=N/O,48.8% (inactive)
5,N=C1S/C(=C\c2ccc(-c3cccc(Cl)c3)o2)C(=O)N1c1nccs1,108% (active)
6,Cc1ccc(C(=O)CN2C(=O)c3ccccc3S2(=O)=O)cc1,85.1% (active)
7,O=C(Nc1ccncc1)c1c(F)cccc1F,59.3% (active)
8,Cc1ccc(-n2c(C)c([N+](=O)[O-])c3ccc(O)c(CN(C)C)c32)cc1,66.1% (active)
9,CC(C)(C)c1ccc(C(=O)Nc2sc3c(c2C(=O)O)CCC3)cc1,-51.1% (inactive)
10,Cc1ccc(CNc2ncnc(N)c2[N+](=O)[O-])cc1,36.2% (inactive)
11,Cc1cccc(N(Cc2cc(=O)[nH]c3ccccc23)C(=O)CCl)c1,78.4% (active)
12,NS(=O)(=O)c1ccc(Sc2nc3ccccc3s2)c([N+](=O)[O-])c1,35.3% (inactive)
13,Cc1ccc(C)c(NC(=O)c2ccccc2NS(=O)(=O)c2cc([N+](=O)[O-])ccc2C)c1,75.8% (active)
14,Nc1ncnc(Sc2ccc(Cl)cc2)c1[N+](=O)[O-],1% (inactive)
15,COc1cc(C)ccc1OCCCOc1ccccc1Cl,90.6% (active)
16,Cc1ccc(C(=O)NC2CCCc3c2cnn3-c2ccc(F)cc2F)cn1 (stereo not given),71.6% (active)
17,O=C(Cn1ncc(Cl)c(Cl)c1=O)c1ccc(Cl)cc1,75.4% (active)
18,COc1ccc(C(C(=O)NC2CCCCC2)N(C(=O)CCl)c2ccc(C)cc2)cc1 (stereo not given),37% (inactive)
19,Cc1ccc(CNC(=O)C2CCCN(S(=O)(=O)c3cccc4nonc34)C2)cc1 (stereo not given),43.1% (inactive)
20,Nc1nc(N)c2cc(Sc3ccc4ccccc4c3)ccc2n1,51.9% (active)
21,CCOc1ccccc1N1CCN(C(=O)c2cc(-c3cc(OC)ccc3OC)nc3ccccc23)CC1,1.3% (inactive)
22,CCCc1cc(=O)n2[nH]cc(-c3ccc(Cl)cc3)c2n1,101% (active)
23,O=c1c2cc([N+](=O)[O-])ccc2nc(CN2CCN(c3ccccn3)CC2)n1-c1ccccc1F,2.4% (inactive)
24,COc1ccc(C)cc1NC(=O)c1sc2ncnc(N3CCN(c4ccccn4)CC3)c2c1C,-10% (inactive)
25,CCOc1ccc(CCn2c(-c3ccco3)nc3ccccc3c2=O)cc1OCC,-36.6% (inactive)
26,O=C(O)CCn1cc(/C=C/C(=O)c2ccc(Cl)cc2)c(-c2cccc(Br)c2)n1,-4.4% (inactive)
27,O=c1c2c(nc3c(-c4ccc(Cl)cc4)c[nH]n13)CCC2,102% (active)
28,CN(C)S(=O)(=O)Oc1cccc(C(=O)Nc2ccc(Cl)c(Cl)c2)c1,-28.2% (inactive)

row,SMILES,inhibition
1,Cn1cccc1Cc1nnc(SCC(=O)Nc2cccc(Cl)c2)n1-c1ccc(F)cc1,11.5% (inactive)
2,COc1ccc(OC)c(/C=C2\S/C(=N/NC(=O)c3ccc4ccccc4c3)NC2=O)c1,-2.1% (inactive)
3,COc1ccc(C(=O)NC2CCCc3c2cnn3-c2ccccc2F)o1 (stereo not given),-21.5% (inactive)
4,Cc1cccc(/C=C(\c2nc3ccccc3[nH]2)S(=O)(=O)c2ccccc2)c1,82.2% (active)
5,O=C(O)c1ccc(S(=O)(=O)/N=C2\C=C(Nc3ccccc3F)C(=O)c3ccccc32)cc1,89.6% (active)
6,Cc1ccc(NC2=C/C(=N\S(=O)(=O)c3cccs3)c3ccccc3C2=O)c(C)c1,102% (active)
7,CC(C)(C)c1ccc(C(=O)O/N=C(\N)c2ccccn2)cc1,22.5% (inactive)
8,O=C(N/N=C\c1c(O)ccc2ccccc12)c1cncc(Br)c1,54.9% (active)
9,O=C(c1cnn(C(=O)c2ccc(O)cc2)c1)c1ccccc1O,9.9% (inactive)
10,Cc1ccc(C(=O)NC(=C(Cl)Cl)S(=O)(=O)c2ccc(Cl)cc2)cc1,63.9% (active)
11,Fc1ccc(CNc2ncnc3cc(Cl)ccc23)cc1,39.9% (inactive)
12,N#Cc1ccsc1NC(=O)c1cccc([N+](=O)[O-])c1,20.9% (inactive)
13,COc1ccc(OCc2cc(C(=O)N3CCC(c4ccccc4)CC3)no2)c(Cl)c1,-96.3% (inactive)
14,Cc1cc(C(=O)N/N=C/c2cc(Br)ccc2OC(=O)c2ccccc2)n[nH]1,91.1% (active)
15,Cc1cc(-c2n[nH]c(=S)n2/N=C/C(Br)=C/c2ccccc2)n[nH]1,23.7% (inactive)
16,COc1ccc(C(=O)c2c(C(F)(F)F)oc3c2C(=O)c2ccccc2C3=O)cc1OC,102% (active)
17,CC(=O)Nc1ccc2nc(NC(=O)c3ccc([N+](=O)[O-])o3)sc2c1,18.3% (inactive)
18,CCc1cccc(NS(=O)(=O)c2csc(C(N)=O)c2)c1,23.5% (inactive)
19,COC(=O)CSc1nnc(-c2sc3ccccc3c2Cl)o1,48.5% (inactive)
20,COc1ccc(O)c(CNn2c(-c3ccc(Br)cc3)nc3ccccc3c2=O)c1,12.6% (inactive)
21,CCn1ccnc1CN1CCCC(C(=O)c2ccc3cc(OC)ccc3c2)C1 (stereo not given),39.3% (inactive)
22,O=c1c(-c2ccc(Cl)cc2)coc2c(CN3CCCCC3)c(O)ccc12,37.4% (inactive)
23,O=C(Nc1nnc(-c2ccccc2)o1)c1ccc(Cl)cc1,104% (active)
24,CCCCCCCC[n+]1cccc2c3ccccc3ccc21,83.6% (active)
25,Cc1csc(NC(=O)c2cc([N+](=O)[O-])cc([N+](=O)[O-])c2)n1,-6.5% (inactive)
26,CN(C)S(=O)(=O)N1CCC(Oc2cccc(C(=O)NC3CCCCC3)c2)CC1,20.4% (inactive)
27,Cc1ccc(-c2csc(N3CCC(NS(=O)(=O)c4ccc5c(c4)OCCO5)CC3)n2)cc1,48.7% (inactive)

# Reference: PubChem BioAssay AID1852 (Sanford-Burnham Center for Chemical Genomics, 2009)
